PLK1 PBD block: blocks phosphopeptide binding to human PLK1 polo-box domain; P53350; Plk1 PBD binding of FITC phosphopeptide, fluorescence polarization; Potency, µM, for inactives: max response, negative = inhibition, usual class: inhibitors; actives 2.8% (n = 360,000); AID 720504; also: potency is read from the fitted curve at half-maximal effect; series mostly up to about 57 µM; % is scaled to controls: 0 for no effect and ±100 for the full control effect; nearly all actives have a fitted effect of over 65% in size
PI5P4K alpha inh: blocks human PI5P4K alpha kinase activity. max response, %. P48426. actives 1.2% (n = 330,000). PI5P4Kalpha enzyme, ADP-Glo luminescence, 60 min; hits give low values; active = max response of -50% or lower; inconclusive = between -30% and -50%; inactive = -30% or higher; also: value at the top dose of about 77 µM; % is scaled to controls: 0 for no effect and ±100 for the full control effect
Target sequence (P48426 whole entry, looked up): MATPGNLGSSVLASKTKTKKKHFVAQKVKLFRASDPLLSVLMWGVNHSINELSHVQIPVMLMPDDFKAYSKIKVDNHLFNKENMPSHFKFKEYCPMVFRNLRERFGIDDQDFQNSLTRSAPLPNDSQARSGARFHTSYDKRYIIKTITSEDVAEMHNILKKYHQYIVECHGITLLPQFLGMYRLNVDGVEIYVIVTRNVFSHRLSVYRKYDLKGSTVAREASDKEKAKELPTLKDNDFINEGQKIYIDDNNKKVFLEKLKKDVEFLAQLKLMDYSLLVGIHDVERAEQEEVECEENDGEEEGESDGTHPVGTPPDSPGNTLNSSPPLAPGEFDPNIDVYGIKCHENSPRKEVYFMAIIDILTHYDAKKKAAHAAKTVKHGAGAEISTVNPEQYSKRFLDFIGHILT
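Reactions run in 0.038 M HEPES pH 7.4, 0.28 mM EGTA, 0.1% CHAPS and 5% DMSO, with PI5P4Kalpha, substrate, compound and 5 microM ATP final, one hour at room temperature. Readout is ADP-Glo luminescence.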
HP1b binding inh: HP1-beta chromodomain-methylated histone interaction inhibition | P83916 | AlphaScreen HP1-beta / biotin-H3K9me3 peptide binding | Potency, µM (series often up to 114 µM), for the others: at the highest dose activity change, negative = inhibition, actives largely listed as inhibitors | actives 0.56% (n = 390,000) | AID 540317; also: potency is read from the fitted curve at half-maximal effect; nearly all actives have a fitted effect of over 70% in size
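AlphaScreen: HP1-beta (50 nM) preformed 30 min with biotin-H3(1-18)K9me3 peptide (50 nM) in PBS pH 7.4, 0.01% Tween-20. Compound added for 30 min at RT, then streptavidin donor/nickel chelate acceptor beads (10 ug/mL) for 30 min.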
G9a block: blocks human histone lysine methyltransferase G9a; Q96KQ7; G9a H3K9 monomethylation, AlphaScreen, 2 h; Potency, µM (highest dose often 102 µM), for the others: at the top dose activity, negative = inhibition, usual class: inhibitors; actives 8.8% (n = 350,000); AID 504332; also: potency is read from the fitted curve at half-maximal effect; % is scaled to controls: 0 for no effect and ±100 for the full control effect; nearly all actives have a fitted effect of over 75% in size
Target sequence (Q96KQ7 913-1193 limits assumed): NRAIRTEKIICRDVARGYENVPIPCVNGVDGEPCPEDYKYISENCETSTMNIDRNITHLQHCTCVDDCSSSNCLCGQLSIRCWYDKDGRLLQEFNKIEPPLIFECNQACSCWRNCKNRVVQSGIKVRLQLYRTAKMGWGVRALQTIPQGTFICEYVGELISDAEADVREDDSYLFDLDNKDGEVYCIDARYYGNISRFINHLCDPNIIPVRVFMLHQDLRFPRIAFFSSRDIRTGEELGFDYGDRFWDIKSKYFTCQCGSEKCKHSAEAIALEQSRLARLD
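Chemiluminescent proximity detection of H3K9 monomethylation, read after 10 min bead incubation in the dark. Reaction: 20 nM G9a, 500 nM biotin-H3K9 peptide, 20 uM SAM cofactor, 2 h, room temperature, following 15 min enzyme-compound preincubation.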
BAZ2B inh: BAZ2B (human) inhibition; Q9UIF8; AlphaScreen BAZ2B-H3K14Ac peptide displacement; actives 4.4% (n = 360,000); Potency, µM (titrated, usually from 114 µM), inactives show top-dose activity change, negative = inhibition, hits mostly inhibitors; also: potency is read from the fitted curve at half-maximal effect; % is scaled to controls: 0 for no effect and ±100 for the full control effect; nearly all actives have a fitted effect of over 60% in size
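AlphaScreen displacement: compounds (up to 110uM) incubated 30 min at room temperature with a preformed 50 nM BAZ2B/50 nM biotinylated H3K14Ac peptide complex in PBS pH 7.4 with Tween-20. Donor and acceptor beads at 10 ug/mL final added, 20 min light-protected before reading.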
JMJD2A Tudor: inhibitors of human JMJD2A Tudor domain; actives 4.4% (n = 390,000); O75164; AlphaScreen JMJD2A-Tudor / H3K4me3 peptide binding; Potency, µM (series often up to 114 µM), for inactives: at the top dose activity change, negative = inhibition, usual class: inhibitors; also: potency is read from the fitted curve at half-maximal effect; % is scaled to controls: 0 for no effect and ±100 for the full control effect; nearly all actives have a fitted effect of over 50% in size
Starred values were filed as active, the others as inactive; ? = inconclusive; / = no result shown; [ ] = another dose, or the depositor's remark. Sampled rows, rich in hits. Any-hit rate of the full collection: about 12%. Unless noted, calls follow the shape of the dose curve; as a rule, active = well fitted curve in the direction sought with a large enough effect; inconclusive = small, poorly fitted or top-dose-only effect, or another doubt; inactive = no such curve, though single readings can be large; an effect the other way counts as inactive or inconclusive.

SMILES | PLK1 PBD block | PI5P4K alpha inh | HP1b binding inh | G9a block | BAZ2B inh | JMJD2A Tudor
Cc1cccc(NC(=S)N/N=C/c2c[nH]c3ccccc23)c1 | -12.6% | 0.7 | ? | -20.8%[59 µM] | 50.1µM* | ?
Cc1ccc(CNC(=O)c2c(-c3ccccc3F)noc2C)o1 | / | / | 25.4%[57 µM] | -0.2%[59 µM] | 4.1% | -20.8%
O=C(O)CCc1ccc(-c2ccccc2)n1NC(=O)c1sc2ccccc2c1Cl | -15.1% | -1.9 | -21.4% | 50.1µM* | ? | 4.0%[57.1 µM]
CCCCn1c(=O)n(CC2CCC(C(=O)NCCCOC)CC2)c(=O)c2sccc21 (centres undefined) | / | / | 60.1% | 6.6%[59 µM] | 4.0% | -8.7%
CCOC(=O)c1c(-c2cccc([N+](=O)[O-])c2)csc1NC(=O)CCCOc1ccccc1OC | 29.9µM* | 1.0 | ? | ? | -1.4% | -34.6%
COc1ccc(Br)cc1C(=O)Nc1ccc(N2CCCC2)cc1 | -4.7% | -4.0 | ? | / | 22.4µM* | ?
CC(/C=C/c1ccccc1F)=N\NC(=O)c1ccc(Cl)cc1 | 5.32µM* | -68.2* | -17.9% | 15.3%[0.501 µM] | -2.9% | 22.4µM*
O=C(Nc1ccc2oc(-c3cccnc3)nc2c1)c1ccc(Br)cc1 | / | / | 52.8% | -4.2%[59 µM] | 0.4% | -19.0%
Cc1ccc(OCC(=O)N2CCC(N3CCCCCC3)CC2)cc1 | 0.5% | 4.3 | -45.6% | ? | 56.2µM* | 6.31µM*
Cc1ccc(CNC(=O)C2=CCN(S(=O)(=O)c3ccc(C)cc3)CC2)cc1 | / | / | / | 31.6µM* | 2.5% | /
CCN(CC)S(=O)(=O)c1ccc(N2CCOCC2)c(NC(=O)COc2ccccc2)c1 | -7.3% | 4.7 | 49.4% | -32.0% | -0.1% | 0.7%
NC(=O)CSc1nnc(NC(=O)c2ccc(S(=O)(=O)N3CCCCC3)cc2)s1 | -17.1% | -0.3 | 50.5% | 6.31µM* | 6.2% | -8.9%
Cc1cc(C)c(OCCN(C)C)c(Cl)c1 | ? | -9.8 | ? | 11.2µM* | 50.1µM* | 3.55µM*
CCOc1cccc(NC(=O)Cc2cccs2)c1 | -2.5% | -2.1 | 51.1% | -2.7% | 9.8% | -4.9%
CCOc1cc(C2CC(=O)NC3=C2C(=O)C(C(=O)OC)C(C)C3)cc(Cl)c1O (centres undefined) | -7.4% | 7.2 | 5.5% | 50.1µM* | ? | -27.9%
Cc1ccc(S(=O)(=O)C(CNC(=O)COc2ccccc2)c2ccco2)cc1 (centres undefined) | / | / | 21.0% | -2.1%[59 µM] | -9.9% | -14.0%
On1c(-c2ccccc2Cl)nc2ccccc21 | -9.9% | 1.1 | 21.0% | -1.6% | -3.3% | 5.8%
CCOC(=O)C(=N/O)/C(C)=N/NC(=O)C(=O)Nc1cc(Cl)ccc1Cl | -3.0% | 0.7 | 27.9% | 2.1% | 17.8µM* | ?
COc1ccc(CCNC(=O)C2CC(=O)N(c3ccc(C)cc3)C2)cc1OC (centres undefined) | 4.2% | -2.9 | 28.0% | -2.3%[59 µM] | -0.7% | -11.2%
COc1cc(Cn2ccnc2)c(OC)cc1Cn1ccnc1 | -14.6% | / | 6.4% | ? | 79.4µM* | -35.3%
Cc1ccc(NC(=O)CC2SC3=NCCN3C2=O)cc1 (centres undefined) | -4.7% | 1.1 | 36.8% | 7.08µM* | -5.9% | -10.0%
CCN(CC)CCN(C(=O)C1=COCCO1)c1nc2cc3c(cc2s1)OCO3 | -0.4% | -5.0 | 37.2% | 0.2%[59 µM] | -27.0% | -10.5%
C=CCOc1ccccc1CNc1cccc(F)c1 | 2.9% | 11.9 | 104.4% | 95.1%[59 µM] | 74.8% | 18.6%
CCOc1ccc2c(c1)C(c1cccs1)=NNC(c1cccnc1)=N2 | -10.1% | 0.4 | -18.7% | -41.6% | 70.8µM* | ?
c1ccc(CCc2nn3c(Cn4nnc5ccccc54)nnc3s2)cc1 | 13.4µM* | -27.9 | ? | ? | -6.8% | ?
SMILES | PLK1 PBD block | PI5P4K alpha inh | HP1b binding inh | G9a block | BAZ2B inh | JMJD2A Tudor
Cc1cccc(CN2[C@H](COCc3ccccc3)C=CS2(=O)=O)c1 | -15.5% | -0.1 | / | / | / | /
CSc1cnn(-c2ccccc2)c(=O)c1SC | ? | / | 9.2% | -69.0% | -0.2% | -7.7%
COc1ccc(Oc2ncc3nc(C)c(=O)n(Cc4ccc(F)cc4)c3n2)cc1 | / | / | / | 3.0%[12.7 µM] | / | /
Cc1cccc(CSc2ccc(S(=O)(=O)N3CCCC3)cn2)c1 | -13.0% | 11.3 | 140.7% | 14.1µM* | 54.1% | 80.1%
CCc1ccc(C(=O)NNC(=O)c2cccc(S(=O)(=O)N3CCN(C)CC3)c2)cc1 | -9.6% | 5.7 | 5.8% | 56.2µM* | 12.3% | -18.6%
CC(NCCc1ccc(S(N)(=O)=O)cc1)C(=O)NCCc1ccc(F)cc1 (centres undefined) | 2.9% | 0.0 | ? | 8.1% | 50.1µM* | 25.1µM*
Cc1ccc(NC(=O)C2CCC(=O)N2C(=O)OCc2ccccc2)cc1 (centres undefined) | -4.5% | 8.7 | 10.3% | -11.0% | -2.2% | -3.6%
CCOC(=O)CNC(=O)c1cc2c(=O)n(CC)c3ccccc3c2s1 | / | / | 21.7% | 7.9%[59 µM] | -2.5% | -14.1%
CCCC1CC(=O)OC1(C)C(=O)CSc1n[nH]c(-c2ccccc2)n1 (centres undefined) | / | / | / | 11.2µM* | -26.6% | /
CCN(CC(=O)Nc1ccc(NC(C)=O)cc1)C(=O)c1cc2ccccc2oc1=O | -1.3% | 11.9 | 14.3% | -1.1%[12.7 µM] | -4.7% | -12.3%
O=C(Cn1ccnc1)c1ccc(O)c(O)c1 | -9.3% | -2.0 | 15.1% | ? | 56.2µM* | 22.4µM*
O=C(Nc1cc(S(=O)(=O)N2CCOCC2)ccc1Cl)C1CCC1 | -1.8% | 0.6 | 8.9% | -4.7% | -5.9% | -13.8%
COc1ccc(Cn2c(=O)c3oc4ccccc4c3n(Cc3ccc(F)cc3)c2=O)cc1 | / | / | 37.5% | 3.2%[59 µM] | -20.8% | 2.9%
O=C(Cn1cc(S(=O)(=O)Cc2cccc(Cl)c2)c2ccccc21)Nc1ccccc1C(F)(F)F | / | / | 18.1% | -1.8%[59 µM] | -11.8% | -1.3%
O=C(CSC(=S)N1CCCC1)N1CCN(S(=O)(=O)c2cccc(F)c2)CC1 | -5.2% | 11.5 | 33.2% | -32.9% | -5.1% | ?
CN(Cc1ccccc1)C(=S)NC(=O)C1CCCCC1 | -2.0% | -7.0 | 45.8% | -44.7% | -0.1% | -9.7%
COC(=O)c1ccc(C(=O)OCCCc2nc3ccc(N)cc3[nH]2)cc1 | -1.5% | -7.7 | 7.1% | -6.6%[59 µM] | -11.1% | -28.2%
CCCCNS(=O)(=O)c1ccc2nc(SCC(=O)c3ccc(C#N)cc3)[nH]c2c1 | -24.3% | -9.8 | 0.5% | 31.6µM* | 0.3% | -34.6%
CC(C)C[C@@H](CNCC(=O)[C@H](C)NC(=O)c1[nH]cnc1C(=O)N[C@@H](C)CN)NC(=O)c1nc[nH]c1C(=O)N[C@@H](C)C(=O)O | -8.9% | -3.3 | 66.3% | / | / | 50.1µM*
CC(=O)N1CCc2cc(S(=O)(=O)NC(Cc3ccccc3)C(=O)Nc3ccc(Cl)cc3)ccc21 (centres undefined) | / | / | 28.1% | 6.6%[59 µM] | / | -1.7%

Source: PubChem (National Center for Advancing Translational Sciences (NCATS))
